# From paper PMC7819943, “Rice protein-binding microarrays: a tool to detect cis-acting elements near promoter regions in rice”
# In all, about 39,000 sequences were measured (“fluorescence intensity (a.u.)”: median about 4,300, highest 2% from about 39,000 on). The list comes from a sample in which the highest values are over-represented; it also holds similar and randomly drawn sequences.
# Molecular target: T1, OsSMF1 (Oryza sativa, UniProt Q6ZLB0 1-436)
# T1 sequence: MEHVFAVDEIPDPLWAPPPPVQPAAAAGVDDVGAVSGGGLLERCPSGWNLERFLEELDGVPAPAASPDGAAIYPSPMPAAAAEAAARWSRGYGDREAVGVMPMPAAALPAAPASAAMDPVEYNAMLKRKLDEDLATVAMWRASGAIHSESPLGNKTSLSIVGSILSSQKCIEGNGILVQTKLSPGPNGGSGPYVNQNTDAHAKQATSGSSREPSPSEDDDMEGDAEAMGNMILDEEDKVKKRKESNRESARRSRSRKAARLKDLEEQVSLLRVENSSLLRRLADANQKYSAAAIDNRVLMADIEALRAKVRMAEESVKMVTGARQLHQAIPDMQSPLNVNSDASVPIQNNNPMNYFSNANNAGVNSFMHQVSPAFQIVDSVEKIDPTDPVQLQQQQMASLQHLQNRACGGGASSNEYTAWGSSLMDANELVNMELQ
# Test: protein-binding microarray (RPBM); PBS, 2% BSA, 51.3 ng/ul salmon testes DNA, 50 uM zinc acetate, 200 nM TF, 25 C, 1 h; high values mean tight binding
# Conditions: protein: recombinant; tags: N-terminal polyhistidine and DsRed monomer fusion (pET32a); chain copies: 2; label: CyDye5-dUTP incorporated in the synthesized complementary strand; 3' TTTTT single-stranded linker to array surface; dsDNA, one strand shown
# In short: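 Using Ni–NTA, transcription factors fused N-terminally to polyhistidine and DsRed were purified after expression in E. coli BL21-CodonPlus. These were incubated at 200 nM with a blocked, double-stranded custom Agilent array for 1 h at 25 °C in a buffer containing 50 µM zinc acetate, and the array was washed. The binding signal is per-feature fluorescence intensity (arbitrary units) on an Axon 4000B scanner.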
row,Sequence,binding signal
1,GTTGACCCGCAGTTCCCCTTTGTTTTCCACGTGTTTCTTCCGGAGTCACCTAGTGCAG,7790 fluorescence intensity (a.u.)
2,ATGGAGCCTGACGTGGCAGCATGTAGCTGGTCCACGTCACCGGAGTCACCTAGTGCAG,27400 fluorescence intensity (a.u.)
3,ATATATACCTGCATACACTAGACTAGTATAATACCTGGCACGGAGTCACCTAGTGCAG,3530 fluorescence intensity (a.u.)
4,AGGTACGTAAATTTTATATATTCCATATGAGCTCTAAATACGGAGTCACCTAGTGCAG,3580 fluorescence intensity (a.u.)
5,AAATCCGCCCTCGCCTCGCCCCGATCGATCCCCTCGATTCCGGAGTCACCTAGTGCAG,3810 fluorescence intensity (a.u.)
6,CTGTTTCAGCACCACTGAGTTCGCAGCAAATGACACAAGGCGGAGTCACCTAGTGCAG,3340 fluorescence intensity (a.u.)
7,CAAGAATGTACTGAGTACGTCTCAATCCACGTGTTTGAGCCGGAGTCACCTAGTGCAG,4960 fluorescence intensity (a.u.)
8,TAGCGCGGCTGCACAGTACAGTCCGACGTCACAGCTCACTCGGAGTCACCTAGTGCAG,49200 fluorescence intensity (a.u.)
9,GGTAATGGGAGAGGCTGATGTGGCGTGAAATCTCTTGCGTCGGAGTCACCTAGTGCAG,16800 fluorescence intensity (a.u.)
10,CGTAAGCGCCACGTTAATGCCACGTGGGGCGAAGACCTAGCGGAGTCACCTAGTGCAG,15100 fluorescence intensity (a.u.)
11,GGTATTGCTGTATTTATTTTGGTGTGGTTGAGAGTCTAGTCGGAGTCACCTAGTGCAG,4096 fluorescence intensity (a.u.)
12,TTATCTCCTCATCCATTTTCATCCTCGTCTACATTCACTGCGGAGTCACCTAGTGCAG,24600 fluorescence intensity (a.u.)
13,CACGCCGCCGCCCGTCGCGAGCTCCACGTCGAGCAGCAGCCGGAGTCACCTAGTGCAG,4920 fluorescence intensity (a.u.)
14,TCACCTCCACCACCGTTGACGATGACACGCGGTGCGTCGCCGGAGTCACCTAGTGCAG,4250 fluorescence intensity (a.u.)
15,GAAATCTGAACAACCAAGTTACTACTGTACTTATGTTAGTCGGAGTCACCTAGTGCAG,20700 fluorescence intensity (a.u.)
16,AGTTTCCGAGAGCGAGCGAGAGAGAGAGAGAGAGAGAGAGCGGAGTCACCTAGTGCAG,3220 fluorescence intensity (a.u.)
17,ATATGGCCTTCGGTGGTATCCACGTAGAGCTTTACGTTAACGGAGTCACCTAGTGCAG,4810 fluorescence intensity (a.u.)
18,TGAGCTGCTTTTACACGTTGCTTTATTGACACTTGTTCACCGGAGTCACCTAGTGCAG,45500 fluorescence intensity (a.u.)
19,TTATTATGAAAATATATTTAATTATTGATTTGATGAAACTCGGAGTCACCTAGTGCAG,21300 fluorescence intensity (a.u.)
20,AATGCCAAGTGGCAGCCTATGAGCGTTTGTAGCATGCCATCGGAGTCACCTAGTGCAG,41200 fluorescence intensity (a.u.)
21,CAACTGGCCATGTATGCACATGCACCCCAGAGACAACCTACGGAGTCACCTAGTGCAG,3420 fluorescence intensity (a.u.)
22,GTCTGGAGAGCCAGAGGAGAGGAGTAGCGGACGCGGTGCCCGGAGTCACCTAGTGCAG,26700 fluorescence intensity (a.u.)
23,CGGAGGGATTCGATTTGGAAGGAATTGGATTCGGAGTTGACGGAGTCACCTAGTGCAG,33200 fluorescence intensity (a.u.)

row,Sequence,binding signal
1,TGAACAATGTTACAAATCACTTTATCGGATGAAGAAATGACGGAGTCACCTAGTGCAG,46400 fluorescence intensity (a.u.)
2,CAAGCCAAGTCTGAAGAAGAAGAACTAGTCATCGCTTGCCCGGAGTCACCTAGTGCAG,3820 fluorescence intensity (a.u.)
3,GAACGATGACGGCGCGATGGCCGCCGCCGTGGCGCGGACGCGGAGTCACCTAGTGCAG,3210 fluorescence intensity (a.u.)
4,TGGAAAGAATACAGTATGATATGGTCTTATTTTGTCTGCCCGGAGTCACCTAGTGCAG,41200 fluorescence intensity (a.u.)
5,AACTTTCATAAGCAAAATATCAAACGACTTATAATTTTATCGGAGTCACCTAGTGCAG,26300 fluorescence intensity (a.u.)
6,TTTCTAATTCGTCATTCACCTCTCTCCTCCATCTCTACCCCGGAGTCACCTAGTGCAG,3520 fluorescence intensity (a.u.)
7,ACCTCTTGCTGCTGCTCATTCTGATGTCATTCAAAGAGATCGGAGTCACCTAGTGCAG,4480 fluorescence intensity (a.u.)
8,CTGCGCGTAGAAGTGACGCAAGAAGGCAGCGGGCCCACTACGGAGTCACCTAGTGCAG,3230 fluorescence intensity (a.u.)
9,AATATTGTGTGTTGTTGTGTTGTCATCTGATATATTTTAGCGGAGTCACCTAGTGCAG,6470 fluorescence intensity (a.u.)
10,CGCACACATGAGCTCATGATGTGAACGTGATGATGGTGCGCGGAGTCACCTAGTGCAG,48500 fluorescence intensity (a.u.)
11,TGTATGGGCCTTACGTCAGCACGGCCCAGTTGCTGGTTTTCGGAGTCACCTAGTGCAG,17700 fluorescence intensity (a.u.)
12,TTGAACCAACACTATATCATACACCTAGTCACCTACTCCTCGGAGTCACCTAGTGCAG,4770 fluorescence intensity (a.u.)
13,GGCATGGGTATGGGTCATCACTACCCATGCCCGCTTTGCCCGGAGTCACCTAGTGCAG,4410 fluorescence intensity (a.u.)
14,AACGTCGGTTCCCAAACATTTGTTTTCCTTACCAATCGGGCGGAGTCACCTAGTGCAG,3490 fluorescence intensity (a.u.)
15,ACTTGATCAGCACACTCTGGTGACATGACAGCTGTAAAGTCGGAGTCACCTAGTGCAG,4180 fluorescence intensity (a.u.)
16,GCAAAAGCATCTTGGAGGAGATACAGTCAGCTGGCAATCCCGGAGTCACCTAGTGCAG,4160 fluorescence intensity (a.u.)
17,AAGATCTGTATGCCTCATGAGGGTTGGTGTGTAATACTCCCGGAGTCACCTAGTGCAG,3890 fluorescence intensity (a.u.)
18,CATTGGTGGCGTAATGTGGTTGTTAGTGATTTGTTGCACCCGGAGTCACCTAGTGCAG,3460 fluorescence intensity (a.u.)
19,ACCCACGCACTCACTGACGATGCAATGCGGCCATATGCTACGGAGTCACCTAGTGCAG,3240 fluorescence intensity (a.u.)
20,GATGGAGACCCTGTGCGAACTGACAGTAATAGGGCTGGAACGGAGTCACCTAGTGCAG,39400 fluorescence intensity (a.u.)
21,TTACTAGTACATTTAATATATTTATTTAATGTATTTGTATCGGAGTCACCTAGTGCAG,3140 fluorescence intensity (a.u.)
22,GAGAGAAGAGGGGAAAAGAGAGAGGAGTTTGATGACGTGGCGGAGTCACCTAGTGCAG,39300 fluorescence intensity (a.u.)
